PubChem BioAssay (NCI)
About 83,000 compounds went through this panel and 20% of them were active in at least one assay; those are over-represented in the sample as a whole.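 Method: cells in 96-well plates; compound added at one concentration; 48 h incubation; percent growth measured; values under 10 scored active.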 Unmarked numbers belong to inactive results. Active and inactive are the calls of the source.

Tested on: RPMI-8226 leukemia
Assay: NCI-60 one-dose screen, 48 h (100 = growth as untreated, 0 = no growth, -100 = all killed)
Conditions: 10 µM unless noted

Q: For `O=c1[nH]c2ccc(Cl)cc2cc1CSc1ccccc1Nc1nccc(-c2ccc(Cl)cc2)n1`, which growth is on record?
A: The growth was 84%.

Q: Which growth does the source give for `CC(C)(C)OC(=O)N1C(=O)c2c(c3c4ccccc4[nH]c3c3ccc4ccccc4c23)C1=O` here?
A: Its growth is 45.4%.

Q: With `CNC(=O)c1cc(-c2ccc(NC(=O)Nc3ccc(N4CCN(C)CC4)c(C(F)(F)F)c3)cc2)nc2cccnc12` as the compound, how does the growth read?
A: The growth was -35.8% (active).

Q: How did the growth turn out when `C/C(=N/NC(N)=S)c1ccc(Nc2nc(SCC(C)C)nc(-c3ccc(F)cc3)c2C#N)cc1` was run?
A: The growth was 34.2%.

Q: For `CCCCN1C(=O)/C(=c2\sc3n(c2=O)C2C(NN=3)N(CC)C(=O)N2CC)c2cc(Cl)ccc21` (stereo unspecified), which growth is on record?
A: The growth was 70.2%.

Q: `COc1cc(-c2nc3ccc(-c4nnc(SCC(=O)Nc5ccc(C(C)=O)cc5)o4)cc3[nH]2)cc(OC)c1OC` was tested. Which growth did it give?
A: The growth was 108%.

Q: With `N#Cc1c(-c2ccc(Cl)cc2)nc(SCc2ccc(F)cc2)nc1N1CCNCC1` as the compound, how does the growth read?
A: Its growth is -36.9% (active).

Q: How did the growth turn out when `Cn1cc(-c2cc(N)n3nc(-c4cn(C)c5ccc(Br)cc45)cc3n2)c2cc(Br)ccc21` was run?
A: The growth was 64.3%.

Q: For `Cc1cc(C(=O)Nc2sc3c(c2C(N)=O)CCC(=O)C3)ccc1OCCN1CCCCC1`, which growth is on record?
A: The growth was 85.7%.

Q: With `NS(=O)(=O)c1ccc(Nc2nc(SCC(=O)c3ccc(Cl)cc3)nc3ccccc23)cc1` as the compound, how does the growth read?
A: The growth was 83.6%.

Q: With `CC(C)(C)Nc1nc2c(OCCc3ccccc3)cccn2c1-c1ccc(O)cc1` as the compound, how does the growth read?
A: The growth was 19%.

Q: `CCOc1ccc2nc(NC(=O)c3ccc(C(F)(F)F)cc3)sc2c1` was tested. Which growth did it give?
A: The growth was 100%.

Q: `N#Cc1c(-c2ccc(Cl)cc2)nc(SCc2ccc([N+](=O)[O-])cc2)nc1N1CCNCC1` was tested. Which growth did it give?
A: Its growth is -24.5% (active).

Q: How did the growth turn out when `Cc1cccc(/C=C/c2nn3c(-c4ccco4)nnc3s2)c1` was run?
A: The growth was 100%.

Q: How did the growth turn out when `Cc1sc2c(c1C)c(=O)nc1c(-c3nc(-c4ccc(F)cc4)no3)n[nH]n12` was run?
A: Its growth is 108%.

Q: `C[C@@H]1CN(c2ccc3ncc(C#Cc4cncc(C(=O)Nc5ccc(CN6CCN(C)CC6)c(C(F)(F)F)c5)c4)n3n2)C[C@H](C)O1` was tested. Which growth did it give?
A: Its growth is -2.52% (active).

Q: For `Nc1c(C(=O)Nc2ccc(Cl)cc2)sc2nc(-c3cnccn3)cc(-c3cccs3)c12`, which growth is on record?
A: Its growth is 85.1%.

Q: Which growth does the source give for `O=c1[nH]c2ccccc2cc1CSc1ccccc1Nc1nccc(-c2ccc(C(F)(F)F)cc2)n1` here?
A: The growth was 62.6%.

Q: Which growth does the source give for `Cc1c(Nc2nnc(SCC(=O)Nc3sc4c(c3C#N)CCCC4)s2)c(=O)n(-c2ccccc2)n1C` here?
A: The growth was 96.7%.

Q: For `CS(=O)(=O)c1ccc(-c2nc3ccccn3c2C=Nc2ccc(Cl)cc2)cc1`, which growth is on record?
A: Its growth is 77.1%.

Q: `N[C@@H](Cc1cn(-c2c3ccccc3nc3ccccc23)nn1)C(=O)O` was tested. Which growth did it give?
A: Its growth is 99.9%.

Q: `CC(C)(C)Nc1nc2c(OCCc3ccccc3)cccn2c1-c1cccc(F)c1` was tested. Which growth did it give?
A: Its growth is -22.6% (active).

Q: With `CCN1C(=S)N(c2ccccc2)C2NC(=O)N(/N=C/C=C/c3ccccc3OC)C21` (stereo unspecified) as the compound, how does the growth read?
A: The growth was 92.6%.

Q: How did the growth turn out when `CCOC(=O)c1csc(NC(=O)CSc2nc3sc4c(c3c(=O)n2-c2ccc(Cl)cc2)CCCC4)n1` was run?
A: The growth was 92.5%.

Q: How did the growth turn out when `Cc1ccc(CNS(=O)(=O)/N=C2\NC(=O)NC2=C(Cl)Cl)cc1` was run?
A: The growth was 14.5%.

Q: Which growth does the source give for `CO/N=C1\CCc2c(sc(NC(=O)c3cccc(C(F)(F)F)c3)c2C(N)=O)C1` here?
A: The growth was 35.4%.

Q: `O=C(CSc1nc2sc3c(c2c(=O)n1-c1ccc(Cl)cc1)CCCC3)N/N=C/c1ccc(F)cc1` was tested. Which growth did it give?
A: Its growth is 97.2%.

Q: With `CN1CCN(Cc2ccc(NC(=O)c3cncc(C#Cc4cnc5[nH]ncc5c4)c3)cc2C(F)(F)F)CC1` as the compound, how does the growth read?
A: Its growth is 31.2%.

Q: With `CC(C)(C)Nc1nc2c(OCCc3ccccc3)cccn2c1-c1ccc(Cl)cc1` as the compound, how does the growth read?
A: The growth was -16.1% (active).

Q: For `N#Cc1c(-c2ccc(Cl)cc2)nc(SCc2ccccc2)nc1N1CCNCC1`, which growth is on record?
A: Its growth is 23%.

Q: With `COc1ccc(/C=C/C(=O)c2ccc(NC(=O)CSc3nnc(-c4ccc5nc(-c6ccc(Cl)cc6)[nH]c5c4)o3)cc2)cc1` as the compound, how does the growth read?
A: Its growth is 64.4%.

Q: `CC(=O)Nc1cc(F)cc(-c2ccc3[nH]cc(-c4ccccc4)c3n2)c1` was tested. Which growth did it give?
A: Its growth is 5.72% (active).

Q: For `C=CCSc1ccc2c(c1)C(N1CCNCC1)=Nc1ccccc1O2`, which growth is on record?
A: The growth was 63.2% [8.25 µM].

Q: With `Fc1ccc(-c2nc(C(Cl)Cl)nc3cc(-c4ccccc4)nn23)cc1` as the compound, how does the growth read?
A: Its growth is 8.68% (active).

Q: For `COc1ccc(NC2=C(Cl)C(=O)C(C)=C(C)C2=O)cc1OC`, which growth is on record?
A: The growth was 88.7%.

Q: How did the growth turn out when `O=C1[C@H]2Cc3c([nH]c4ccccc34)[C@@H](c3ccc(Br)cc3)N2C(=O)CN1C1CCN(Cc2ccccc2)CC1` was run?
A: Its growth is 3.9% (active).

Q: How did the growth turn out when `Cn1c(SCC(=O)c2cccs2)nc2ccccc2c1=O` was run?
A: The growth was 81.7%.

Q: `C/C(=C(/c1ccc(Cl)cc1)c1ccc(OCCN)cc1)c1ccc(C)cc1` was tested. Which growth did it give?
A: The growth was 96.5%.

Tested on: OVCAR-8 ovarian
Assay: as above
Conditions: 10 µM unless noted

Q: `O=c1[nH]c2ccc(Cl)cc2cc1CSc1ccccc1Nc1nccc(-c2ccc(Cl)cc2)n1` was tested. Which growth did it give?
A: Its growth is 96.5%.

Q: Which growth does the source give for `CC(C)(C)OC(=O)N1C(=O)c2c(c3c4ccccc4[nH]c3c3ccc4ccccc4c23)C1=O` here?
A: The growth was 60.7%.

Q: With `CNC(=O)c1cc(-c2ccc(NC(=O)Nc3ccc(N4CCN(C)CC4)c(C(F)(F)F)c3)cc2)nc2cccnc12` as the compound, how does the growth read?
A: The growth was -84% (active).

Q: How did the growth turn out when `C/C(=N/NC(N)=S)c1ccc(Nc2nc(SCC(C)C)nc(-c3ccc(F)cc3)c2C#N)cc1` was run?
A: Its growth is -3.63% (active).

Q: With `CCCCN1C(=O)/C(=c2\sc3n(c2=O)C2C(NN=3)N(CC)C(=O)N2CC)c2cc(Cl)ccc21` (stereo unspecified) as the compound, how does the growth read?
A: Its growth is 95.6%.

Q: For `COc1cc(-c2nc3ccc(-c4nnc(SCC(=O)Nc5ccc(C(C)=O)cc5)o4)cc3[nH]2)cc(OC)c1OC`, which growth is on record?
A: Its growth is 94.9%.

Q: With `N#Cc1c(-c2ccc(Cl)cc2)nc(SCc2ccc(F)cc2)nc1N1CCNCC1` as the compound, how does the growth read?
A: Its growth is 38.6%.

Q: Which growth does the source give for `Cn1cc(-c2cc(N)n3nc(-c4cn(C)c5ccc(Br)cc45)cc3n2)c2cc(Br)ccc21` here?
A: The growth was 86.8%.

Q: For `Cc1cc(C(=O)Nc2sc3c(c2C(N)=O)CCC(=O)C3)ccc1OCCN1CCCCC1`, which growth is on record?
A: The growth was 101%.

Q: `NS(=O)(=O)c1ccc(Nc2nc(SCC(=O)c3ccc(Cl)cc3)nc3ccccc23)cc1` was tested. Which growth did it give?
A: The growth was 95.6%.

Q: With `CC(C)(C)Nc1nc2c(OCCc3ccccc3)cccn2c1-c1ccc(O)cc1` as the compound, how does the growth read?
A: The growth was 65.9%.

Q: Which growth does the source give for `CCOc1ccc2nc(NC(=O)c3ccc(C(F)(F)F)cc3)sc2c1` here?
A: Its growth is 107%.

Q: With `N#Cc1c(-c2ccc(Cl)cc2)nc(SCc2ccc([N+](=O)[O-])cc2)nc1N1CCNCC1` as the compound, how does the growth read?
A: Its growth is -81.6% (active).

Q: With `Cc1cccc(/C=C/c2nn3c(-c4ccco4)nnc3s2)c1` as the compound, how does the growth read?
A: The growth was 100%.

Q: For `Cc1sc2c(c1C)c(=O)nc1c(-c3nc(-c4ccc(F)cc4)no3)n[nH]n12`, which growth is on record?
A: Its growth is 104%.

Q: `C[C@@H]1CN(c2ccc3ncc(C#Cc4cncc(C(=O)Nc5ccc(CN6CCN(C)CC6)c(C(F)(F)F)c5)c4)n3n2)C[C@H](C)O1` was tested. Which growth did it give?
A: Its growth is 0.405% (active).

Q: `Nc1c(C(=O)Nc2ccc(Cl)cc2)sc2nc(-c3cnccn3)cc(-c3cccs3)c12` was tested. Which growth did it give?
A: Its growth is 48.1%.

Q: Which growth does the source give for `O=c1[nH]c2ccccc2cc1CSc1ccccc1Nc1nccc(-c2ccc(C(F)(F)F)cc2)n1` here?
A: Its growth is 38.1%.

Q: Which growth does the source give for `Cc1c(Nc2nnc(SCC(=O)Nc3sc4c(c3C#N)CCCC4)s2)c(=O)n(-c2ccccc2)n1C` here?
A: The growth was 100%.

Q: How did the growth turn out when `CS(=O)(=O)c1ccc(-c2nc3ccccn3c2C=Nc2ccc(Cl)cc2)cc1` was run?
A: The growth was 86.3%.

Q: How did the growth turn out when `N[C@@H](Cc1cn(-c2c3ccccc3nc3ccccc23)nn1)C(=O)O` was run?
A: The growth was 103%.

Q: How did the growth turn out when `CC(C)(C)Nc1nc2c(OCCc3ccccc3)cccn2c1-c1cccc(F)c1` was run?
A: The growth was 10.2%.

Q: With `CCN1C(=S)N(c2ccccc2)C2NC(=O)N(/N=C/C=C/c3ccccc3OC)C21` (stereo unspecified) as the compound, how does the growth read?
A: The growth was 73.1%.

Q: With `CCOC(=O)c1csc(NC(=O)CSc2nc3sc4c(c3c(=O)n2-c2ccc(Cl)cc2)CCCC4)n1` as the compound, how does the growth read?
A: Its growth is 97.6%.

Q: For `Cc1ccc(CNS(=O)(=O)/N=C2\NC(=O)NC2=C(Cl)Cl)cc1`, which growth is on record?
A: Its growth is 91.2%.

Q: With `CO/N=C1\CCc2c(sc(NC(=O)c3cccc(C(F)(F)F)c3)c2C(N)=O)C1` as the compound, how does the growth read?
A: The growth was 20.9%.

Q: With `O=C(CSc1nc2sc3c(c2c(=O)n1-c1ccc(Cl)cc1)CCCC3)N/N=C/c1ccc(F)cc1` as the compound, how does the growth read?
A: The growth was 96.7%.

Q: How did the growth turn out when `CN1CCN(Cc2ccc(NC(=O)c3cncc(C#Cc4cnc5[nH]ncc5c4)c3)cc2C(F)(F)F)CC1` was run?
A: The growth was 41.3%.

Q: For `CC(C)(C)Nc1nc2c(OCCc3ccccc3)cccn2c1-c1ccc(Cl)cc1`, which growth is on record?
A: The growth was 26.3%.

Q: Which growth does the source give for `N#Cc1c(-c2ccc(Cl)cc2)nc(SCc2ccccc2)nc1N1CCNCC1` here?
A: The growth was 65.6%.

Q: `COc1ccc(/C=C/C(=O)c2ccc(NC(=O)CSc3nnc(-c4ccc5nc(-c6ccc(Cl)cc6)[nH]c5c4)o3)cc2)cc1` was tested. Which growth did it give?
A: The growth was 79.5%.

Q: `CC(=O)Nc1cc(F)cc(-c2ccc3[nH]cc(-c4ccccc4)c3n2)c1` was tested. Which growth did it give?
A: The growth was 34%.

Q: How did the growth turn out when `C=CCSc1ccc2c(c1)C(N1CCNCC1)=Nc1ccccc1O2` was run?
A: The growth was 92.5% [8.25 µM].

Q: For `Fc1ccc(-c2nc(C(Cl)Cl)nc3cc(-c4ccccc4)nn23)cc1`, which growth is on record?
A: The growth was -0.748% (active).

Q: For `COc1ccc(NC2=C(Cl)C(=O)C(C)=C(C)C2=O)cc1OC`, which growth is on record?
A: The growth was 97.5%.

Q: With `O=C1[C@H]2Cc3c([nH]c4ccccc34)[C@@H](c3ccc(Br)cc3)N2C(=O)CN1C1CCN(Cc2ccccc2)CC1` as the compound, how does the growth read?
A: The growth was 41.6%.

Q: Which growth does the source give for `Cn1c(SCC(=O)c2cccs2)nc2ccccc2c1=O` here?
A: Its growth is 97.5%.

Q: `C/C(=C(/c1ccc(Cl)cc1)c1ccc(OCCN)cc1)c1ccc(C)cc1` was tested. Which growth did it give?
A: Its growth is 100%.
